Reference: PubChem BioAssay (EPA / NIEHS)
“And” between values parts separate entries of the source, which are not always exact repeats. Identical values can stand only once. Results filed as inconclusive are left out. Some compounds were tested as several samples or in several runs, with calls that do not always agree. The source made the active and inactive calls. How the source made its calls, unless noted: active means hit-call score of the fitted dose curve at least 0.9, where 1 is the maximum; inactive means score below 0.9. Peptide text beside a SMILES is read from it.

Columns and labels:
[1] = biological target: Estrogen receptor (Homo sapiens) (UniProt P03372); test: CCTE_Deisenroth_AIME_384WELL_LUC_Inactive: CCTE's 384-well Estrogen Receptor Transactivation Assay without AIME metabolic competence (ERTA luciferase; metabolism negative), Deisenroth Lab (AID 2284038; active means hit-call score of the fitted dose curve at least 0.9, where 1 is the maximum;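 further: hits raise estrogen receptor luciferase signal so potencies reflect agonists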)
How it was run: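 Metabolism-negative mode: AIME lids stamped in alginate-water, no hepatic S9. 2 h chemical incubation → medium onto VM7Luc4E2 ERTA, 24 h. Readout luciferase luminescence; gain-of-signal fit vs 17beta-estradiol. Conc. 0.002 - 200 uM.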

[2] = CCTE_Deisenroth_AIME_384WELL_CTox_Inactive: Cytotoxicity Assessment (CTOX) in CCTE's 384-well Estrogen Receptor Transactivation Assay without AIME metabolic competence (metabolism negative), Deisenroth Lab (AID 2284039; active means hit-call score of the fitted dose curve at least 0.9, where 1 is the maximum;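 further: cell viability via live-cell protease substrate cleaved to fluorescent probe; cells exposed 24 h to medium preincubated 2 h with alginate-water beads without S9; loss of fluorescence signal means loss of viability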)
How it was run: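 VM7Luc4E2 human breast cells received conditioned medium from a 2 h incubation of chemical with alginate-water microspheres (no S9), then were exposed 24 h. Viability was read as protease-substrate cleavage to a fluorescent probe; loss of signal was fitted bidirectionally over 0.002–200 uM.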

[3] = biological target: Estrogen receptor (Homo sapiens) (UniProt P03372); test: CCTE_Deisenroth_AIME_384WELL_LUC_Shift: CCTE's 384-well Estrogen Receptor Transactivation Assay with AIME metabolic competence data shift (ERTA luciferase; difference in metabolism positive and negative), Deisenroth Lab (AID 2284041);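 further: shift is response with S9 minus without S9 so positive means metabolism raised ER signal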
How it was run: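 Test chemicals (0.002–200 uM, 10-point) were pre-incubated 2 h with alginate microspheres containing phenobarbital/beta-naphthoflavone-induced male Sprague Dawley rat liver S9 or water, then medium was transferred to VM7Luc4E2 cells for 24 h luciferase readout; shift = S9-positive minus S9-negative normalized response.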

[4] = CCTE_Shafer_MEA_dev_active_electrodes_number: CCTE's Neural Network Formation Assay for Number of Active Electrodes, Shafer Lab (AID 2284040; active means hit-call score of the fitted dose curve at least 0.9, where 1 is the maximum;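 on AC50: potency for loss of active electrodes versus DMSO so lower counts are hits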)
How it was run: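 Developing rat cortical networks on MEAs, exposed DIV 0–12. Value is the AUC of active-electrode counts (≥5 spikes/min) from days 5, 7, 9, 12, relative to DMSO.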

[5] = CCTE_Shafer_MEA_dev_burst_rate: CCTE's Neural Network Formation Assay for Burst Rate, Shafer Lab (AID 2284042)
How it was run: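 Rat primary cortical cultures on PEI/laminin MEA; compound from plating, re-dosed at DIV 5, 9 media change. Single-electrode bursts/recording length, well mean of active electrodes; AUC over DIV 5–12 recordings; loss-of-signal vs DMSO.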

[6] = CCTE_Shafer_MEA_dev_bursting_electrodes_number: CCTE's Neural Network Formation Assay for Number of Bursting Electrodes, Shafer Lab (AID 2284043; active means hit-call score of the fitted dose curve at least 0.9, where 1 is the maximum)
How it was run: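 Number of electrodes reaching ≥1 burst every 2 min was recorded at DIV 5, 7, 9 and 12 and collapsed as trapezoidal area under the curve. Cultures were rat cortical neurons on MEA plates, dosed continuously from plating with medium and treatment refreshed on DIV 5 and 9.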

[7] = CCTE_Shafer_MEA_dev_per_burst_interspike_interval: CCTE's Neural Network Formation Assay for Burst Interspike Interval, Shafer Lab (AID 2284044);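 further: mean spike spacing inside bursts as AUC over recordings on days 5 7 9 12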;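 on AC50: potency for a decrease of within-burst interspike interval below DMSO level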
How it was run: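 Neurons from rat cortex plated onto PEI-coated MEA wells with laminin […] at 1.5 x 10^5 cells/well, then treated from day 0. Media and compound fully replaced on DIV 5 and 9. Extracellular spontaneous firing recorded four times; interspike interval per burst summarised as AUC.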

[8] = CCTE_Shafer_MEA_dev_burst_duration_mean: CCTE's Neural Network Formation Assay for Mean Burst Duration, Shafer Lab (AID 2284045);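 on AC50: curve fitted for loss meaning shorter burst duration than DMSO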
Method: CCTE_Shafer_MEA_dev assay is conducted using Axion Biosystems 48 well microelectrode array (MEA) plates and Maestro recording system. Each well of the MEA plate contains a grid of 16 microelectrodes embedded in the culture surface. Electrically active cells, such as neurons, can be cultured over the electrodes, and electrical activity in these cells can be recorded extracellularly. The spontaneous firing of neurons is captured from each electrode on a microsecond timescale providing both temporally and spatially precise data. […] The CCTE_Shafer_MEA_dev assay uses primary cultures of rat cortical neurons. Recordings are made on days post-plating 5, 7, 9 and 12. As these cultures mature over time, neural networks develop functional activity and form cohesive networks in which electrical activity can be highly coordinated. CCTE_Shafer_MEA_dev_burst_duration_mean is 1 of 19 assay components of the CCTE_Shafer_MEA_dev assay. It measures the average time interval from the first spike (action potential firing) to the last spike in a singe-electrode burst (temporally-clustered group of spikes) during a recording in a microelectrode array (MEA) using Axion Biosystems Maestro 768 channel amplifier with the AxIS adaptive spike detector. The mean burst duration is averaged across the actively bursting electrodes to report a well-mean value. To collapse across multiple recordings made on days post-plating 5, 7, 9 and 12, the trapezoidal area-under-the-curve of the component is calculated.Data from the assay component CCTE_Shafer_MEA_dev_burst_duration_mean was analyzed into 1 assay endpoint. This assay endpoint, CCTE_Shafer_MEA_dev_burst_duration_mean, was analyzed in the negative analysis fitting direction relative to DMSO as the negative control and baseline of activity. Using a type of functional reporter, gain or loss-of-signal activity can be used to understand electrical activity.
On the day prior to culture, each well was coated thoroughly with 150 uL of 0.05% polyethyleneimine (PEI, Sigma Cat P3143) in 50 mM HEPES (Sigma Cat H7523) at a pH of 8. The plate was incubated at 37C for one hour. PEI was rinsed out with 500 uL of sterile water three times. Plates were stored at 4C until the day of culture. This culture was plated at a seeding density of 1.5 x 10^5 cells/well on a 48-well MEA plate, prepared as described above. Cells were administered via a 25 uL media/laminin ([…]; Sigma Cat L2020-1MG) drop directly onto the microelectrode array, as adding the cells with the laminin results in better attachment than pre-coating with laminin. After 2 hours, an additional 475 uL of cortical media was added and the cells returned to the incubator. Exposure starts at day 0 of plating and is continued over twelve days of network development until the experiment is terminated. Cells are fed with fresh medium on DIV 5 and 9, following the recordings on those days. The entire volume of media in the well is exchanged and any vehicle or compound treatment is renewed. Complete details are found in OP-NHEERL/ISTD/SBB/TJS/2015-03-r0 (available on request, email shafer.tim@epa.gov). Measurement of the electrical activity is non-invasive, and recordings can be made from the same plate over multiple different days of the culture. In cortical neurons, this allows for the measurement of extracellular action potentials over the period during which networks form in the MEA plate.

[9] = CCTE_Shafer_MEA_dev_interburst_interval_mean: CCTE's Neural Network Formation Assay for Mean Interburst Interval, Shafer Lab (AID 2284046);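 further: well-mean interburst interval of bursting electrodes as AUC over four recording days; curve fitted for decrease in interburst interval relative to DMSO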
How it was run: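 Rat cortical neurons, 1.5 x 10^5 cells/well, 48-well MEA; compound from day 0 through DIV 12, media and treatment renewed DIV 5/9. Recordings DIV 5, 7, 9, 12; well-mean interburst interval → trapezoidal AUC, loss direction vs DMSO.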

[10] = CCTE_Shafer_MEA_dev_inter_network_spike_interval_mean: CCTE's Neural Network Formation Assay for Mean Inter-network Spike Interval, Shafer Lab (AID 2284047)
How it was run: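 Primary rat cortical neurons on PEI-coated 48-well MEAs (16 electrodes/well) were exposed from plating day 0 to DIV 12, with dosing renewed at DIV 5 and 9. Recordings at DIV 5, 7, 9, 12 were collapsed by trapezoidal AUC, loss-of-signal fit vs DMSO.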

Sequence of Estrogen receptor (Homo sapiens) (P03372 whole entry, looked up): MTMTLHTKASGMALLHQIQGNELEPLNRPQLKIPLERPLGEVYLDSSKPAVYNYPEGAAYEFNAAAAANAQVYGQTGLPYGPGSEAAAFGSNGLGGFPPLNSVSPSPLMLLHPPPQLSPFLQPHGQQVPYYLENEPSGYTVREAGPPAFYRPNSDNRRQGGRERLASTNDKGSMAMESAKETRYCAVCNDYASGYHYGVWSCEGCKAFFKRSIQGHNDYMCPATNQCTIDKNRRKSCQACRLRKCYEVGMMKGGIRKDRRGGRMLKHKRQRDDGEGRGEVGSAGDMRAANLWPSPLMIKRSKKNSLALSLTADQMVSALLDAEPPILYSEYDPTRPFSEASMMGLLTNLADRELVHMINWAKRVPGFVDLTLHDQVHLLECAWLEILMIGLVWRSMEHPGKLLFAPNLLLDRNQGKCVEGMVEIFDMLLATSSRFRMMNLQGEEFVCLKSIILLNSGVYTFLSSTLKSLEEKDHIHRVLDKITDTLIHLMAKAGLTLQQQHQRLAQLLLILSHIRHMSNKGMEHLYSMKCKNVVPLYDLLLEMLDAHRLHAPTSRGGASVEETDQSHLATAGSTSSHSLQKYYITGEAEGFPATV

N#Cc1ccc(C(c2ccc(C#N)cc2)n2cncn2)cc1
outcome [1]: inactive | outcome [2]: inactive | outcome [3]: inactive

C/C=C/C=C/CCCCCCCO
outcome [1]: inactive | AC50 [2]: 151 µM (active) | outcome [3]: inactive

O=c1c(O)c(-c2ccc(O)cc2O)oc2cc(O)cc(O)c12
AC50 [1]: 109 µM (active) | AC50 [2]: 146 µM (active) | outcome [3]: inactive

Nc1ccc(C(=O)O)cc1
outcome [1]: inactive | outcome [2]: inactive | outcome [3]: inactive

C=C[C@@]1(C)CC(=O)[C@]2(O)[C@@]3(C)[C@@H](O)CCC(C)(C)[C@@H]3[C@H](O)[C@H](OC(C)=O)[C@@]2(C)O1
outcome [1]: inactive | outcome [2]: inactive | outcome [3]: inactive

O=C(Nc1ccccc1)c1cc(Cl)ccc1O
outcome [1]: inactive | AC50 [2]: 0.484 µM (active) | outcome [3]: inactive

CC(=O)OCc1ccccc1
outcome [1]: inactive | outcome [2]: inactive | outcome [3]: inactive

CCC1COC(=O)O1 (stereo not drawn)
outcome [1]: inactive | outcome [2]: inactive | outcome [3]: inactive

C=C(C)C1CC=C(C)CC1 (stereo not drawn)
outcome [1]: inactive | outcome [2]: inactive | outcome [3]: inactive

O=C(O)c1ccc2c(c1)C(=O)OC2=O
outcome [1]: inactive | outcome [3]: inactive

CCCCNS(=O)(=O)c1ccc(C)cc1
outcome [1]: inactive | AC50 [3]: 0.0002 µM (active)

O=C(O)C1CCC(C(=O)O)CC1 (stereo not drawn)
outcome [1]: inactive | outcome [3]: inactive

C[N+](C)(C)CCCNS(=O)(=O)C(F)(F)C(F)(F)C(F)(F)C(F)(F)C(F)(F)C(F)(F)C(F)(F)C(F)(F)F
AC50 [4]: 1.13 µM (active) and 1.65 µM (active) | outcome [5]: inactive | AC50 [6]: 1.55 µM (active) and 4.37 µM (active) | AC50 [7]: 2.98 µM (active) | outcome [7]: inactive | outcome [8]: inactive | AC50 [9]: 2.43 µM (active) and 4.96 µM (active) | outcome [10]: inactive

Cc1ccc([N+](=O)[O-])cc1N
outcome [1]: inactive | outcome [3]: inactive

O=S(=O)(O)c1ccc(N=Nc2c(O)ccc3ccccc23)cc1
outcome [1]: inactive | AC50 [2]: 72.8 µM (active) | outcome [3]: inactive

CCCCCCCCC(CO)CCCCCC (stereo not drawn)
outcome [1]: inactive | outcome [3]: inactive

CCC(C)(O)CCCC(C)C (stereo not drawn)
outcome [1]: inactive | AC50 [3]: 67.7 µM (active)

C=CCOC(=O)c1ccc(C(=O)OCC=C)c(C(=O)OCC=C)c1
outcome [1]: inactive | outcome [3]: inactive

CCCCCCCCCCCCCC(=O)OC(C)C
outcome [1]: inactive | outcome [3]: inactive

CCCCCCOc1ccc(N)cc1
AC50 [1]: 53.9 µM (active) | AC50 [3]: 42.7 µM (active)

CCCCCCCCCC[N+](C)(CCCCCCCCCC)CCC[Si](OC)(OC)OC
AC50 [2]: 100 µM (active) | outcome [3]: inactive

CC(C)(C)NC(=O)[C@H]1CC[C@H]2[C@@H]3CC[C@H]4NC(=O)C=C[C@]4(C)[C@H]3CC[C@]12C
outcome [3]: inactive

CCCCNS(=O)(=O)c1ccccc1
outcome [1]: inactive | outcome [4]: inactive | outcome [3]: inactive | outcome [5]: inactive | outcome [6]: inactive | outcome [7]: inactive | outcome [8]: inactive | outcome [9]: inactive | outcome [10]: inactive

CCCCCCCCCCCCc1ccc(O)cc1
AC50 [1]: 1.01 µM (active) | AC50 [2]: 86.1 µM (active) | outcome [3]: inactive

CCCCNC(=S)NCCCC
outcome [1]: inactive | outcome [3]: inactive

CC1(C)[C@@H]2CC[C@@]1(C)C(=O)C2
outcome [1]: inactive | outcome [3]: inactive

Cc1noc(NS(=O)(=O)c2ccc(N)cc2)c1C
outcome [5]: inactive | outcome [6]: inactive | outcome [7]: inactive | AC50 [8]: 24.1 µM (active) | outcome [9]: inactive | outcome [10]: inactive

O=C(O)c1cc(O)c2ccccc2c1O
AC50 [2]: 56.4 µM (active) | outcome [3]: inactive

COC(=O)[C@H](Cc1ccccc1)NC(=O)[C@@H](N)CC(=O)O (H-Asp-Phe-OMe)
outcome [1]: inactive | outcome [4]: inactive | outcome [3]: inactive | outcome [5]: inactive | outcome [7]: inactive | outcome [8]: inactive | outcome [9]: inactive | outcome [10]: inactive

CC(C)c1cc(C(C)C)cc(C(C)C)c1
outcome [1]: inactive | outcome [2]: inactive | outcome [3]: inactive

CO[Si](C)(C)OC
outcome [1]: inactive | outcome [3]: inactive

Cc1c(C(=O)c2c[nH]n(C)c2=O)ccc(S(C)(=O)=O)c1C1=NOCC1
outcome [4]: inactive | outcome [5]: inactive | outcome [6]: inactive | outcome [7]: inactive | outcome [8]: inactive | outcome [9]: inactive | outcome [10]: inactive

CCCC(CC)c1ccccc1 (stereo not drawn)
outcome [1]: inactive | outcome [2]: inactive | outcome [3]: inactive

CC(C)=CCCC(C)=CC#N
outcome [1]: inactive | outcome [3]: inactive
